Source: the supplement of paper PMC6555819

Assays:
Test in all cases: PBM binding z-score (relative to random genomic background probes); higher = stronger binding; sequences stand for … in GC…GCGATTGACAGCGTAGAATGAAGG
[1] = test system: RARb homodimer (NR concentration 270 nM)
Outline: (§1)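 The probes on custom Agilent 4×180K protein-binding microarrays were double-stranded, with 34-nt variable regions bearing direct-repeat seeds, single-nucleotide variants, half-site ablations and random human genomic background sequences. Incubation lasted 1 h with ligand-free nuclear receptor dimers in PBS pH 7.4, 2% milk, 0.02% Triton X-100, 1 mM DTT, 0.2 mg/mL BSA and 0.4 mg/ml salmon testes DNA. Antibodies against each partner (one per run) detected bound dimers, and fluorescence scans were regression-normalized. Binding z-scores take the random background probes as reference.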

[2] = test system: RARg:RXRa (NR concentration 270 nM, RXRa partner concentration 90 nM)
Outline: as §1

[3] = test system: RARg homodimer (NR concentration 270 nM)
Outline: as §1

[4] = test system: RXRa DBDmut IVT, anti-RXR (DBD mutation: RXRa K156A/R161A, NR concentration 90 nM)
Outline: as §1

[5] = test system: RXRa homodimer (NR concentration 180 nM)
Outline: as §1

[6] = test system: THRa:RXRa (NR concentration 90 nM, RXRa partner concentration 90 nM)
Outline: as §1

[7] = test system: THRa homodimer (NR concentration 90 nM)
Outline: as §1

[8] = test system: VDR homodimer (NR concentration 270 nM)
Outline: as §1

Sequence	PBM binding z-score [1]	PBM binding z-score [2]	PBM binding z-score [3]	PBM binding z-score [4]	PBM binding z-score [5]	PBM binding z-score [6]	PBM binding z-score [7]	PBM binding z-score [8]
CCTAGATGGTCAAGGTCACACACGCTATAGGTAC	4.55	4.69	4.96	2.04	4.74	4.1	3.84	3.61
CCAACTAGGTCAGAACAGGACAGTGAAGGATGAT	2.43	2.41	3.03	1.3	1.22	3.67	0.727	0.723
GGAACGACGGCAAGTTGATAGCAGAGTTTGATGG	-0.7	-0.136	-0.0502	-0.124	-0.0735	-0.769	-1.02	-0.205
CCTATTGGGCCAAAGGTCATTGATTCCAATGCTC	4.43	5.85	4.73	1.62	6.7	3.29	0.647	2.85
CTCGAAAGGTCGGTAGAGGTGAGTATACGGATAA	2.52	2.89	2.98	0.197	2.49	4.38	-0.139	0.0872
ATCTCTACGTAAGACTCAGTTCAGTGAAGAACGC	0.71	0.107	0.393	0.74	0.286	0.601	0.378	1.45
TCGCGGAGGACACGAAGGTCAGAGCTTTCCAGAG	3.67	3.06	3.52	0.372	1.64	2.62	0.443	1.19
CCTACTGGGCCTCGAAAGGTCATTGATTCAGTGA	4.35	4.09	3.27	0.125	4.83	3.14	0.721	1.43
ATCGAAAGTTCGTGAGGTGAGTATACAGAAAGGC	1.8	2.22	1.86	2.13	1.78	2.23	1.23	1.22
TCTTGTAGGTCAAGCAGGTTAAGAAAGCCTGAGT	3.48	4.8	5.5	1.7	4.02	3.08	0.641	1.49
ATCGAAAGGGCGAGGTGAGTATAGAGAAAGGGAA	1.45	1.48	1.58	-0.127	0.756	1.63	0.413	-0.029
TCTATTAGTTGAAGTGCAACCGACGAGTCCGTTT	0.42	0.379	0.172	1.58	0.754	0.107	0.145	1.83
CCTTACGGTTCAAGGTTATAGCACGGGTGGTACG	1.39	1.69	1.21	2.6	2.38	2.15	1.41	3.31
TCTTGTAGATCAAGCAGGCTAAGAAAGCCTGAGT	-0.885	-0.605	-0.521	0.402	-0.67	-0.805	-0.733	-0.349
ACAGACAGGTGAGTGAAGGTAACTTAGCTGGACG	-0.0414	0.357	0.463	-0.514	0.233	1.46	-0.186	-0.226
AGAACGAGGGCAATGAGTTGATGGCACGGGTGGC	1.11	0.928	1.54	1.36	0.636	0.857	-0.205	2.62
TCTTGTAGATCAAAGGATAAGAAAGCCGAAGCCT	-1.11	-0.0685	-0.196	0.579	0.0933	-0.444	-0.847	-0.298

Sequence	PBM binding z-score [1]	PBM binding z-score [2]	PBM binding z-score [3]	PBM binding z-score [4]	PBM binding z-score [5]	PBM binding z-score [6]	PBM binding z-score [7]	PBM binding z-score [8]
CCTAGCAGGCCAATCTGGGTCACTTAAGGCTTGA	2.26	1.07	1.19	-0.0983	0.84	3.93	0.596	0.132
CCAGACAGGTGAGAAGGTGACTCAGCCTCGATTA	1.23	1.04	0.771	-0.175	0.552	0.445	0.379	-0.284
ATACCAAGGTGGTCGTGAGGTCGTTGATACTAAC	1.63	1.25	0.566	0.422	1.53	3.02	2.64	3.47
AGAATGAGGTTATACGTAGATCAGTGAAGAAAGT	0.6	1.71	1.14	1.92	2.12	1.99	0.44	0.703
AATACAGGGTCCCTAGGCCAGAGTAGGTACGAAT	-0.162	0.119	0.25	-0.442	0.211	0.106	-0.229	0.0969
AATACAGGGTCATCGTCGGCCAGAGTACGCACAG	3.96	5.6	5.02	3.4	6.37	4.1	1.64	3.57
CGTCCAAGGTCAATGCTAGGACAGTGAAAGCATT	4.05	5.76	5.95	3.01	4.3	4.3	2.32	2.24
GTACCAAGGTGAATAGGTCGTGGATGAGTAGGCG	2.29	3.12	1.51	-0.652	2.44	1.91	0.648	-0.0897
GCTATTAGTTGAAAGGGCAACCGTATGATTCTCG	2.21	1.41	1.14	1.01	1.43	0.799	-0.237	0.306
AGAATGAGGTTACAAAAGATCAGGGAAACGCTTG	0.449	1.86	1.58	1.16	2.44	2.6	-0.0281	0.342
TCGAGTAGGTTAGGGGCATACAGAATGGCGTCGA	0.759	0.546	0.52	0.367	1	0.925	0.135	0.73
TGTCAAAGTTCAAAGGAAACGTAAGTATCCACAC	3.37	5.07	5.18	3.95	4.12	1.62	-0.452	3.4
CCTAGCAGGCCAATCTGGTTCACTCAAGGCTTGA	0.26	-0.172	-0.0939	0.398	-0.304	1.38	-0.212	0.42
TCTTGTAGATCAAGGGTTAAGAAAGCCGAAGCCT	0.274	0.818	0.191	0.293	1.64	0.516	-0.93	-0.218
GCTAGCAGGCCATTTGGGTCACTAAATGACGGGC	1.76	0.89	1.18	-0.318	0.776	1.68	0.196	0.0959
CCAGACAGGTGACAGGTAACTCAGTCTGGTACGC	0.331	0.209	0.537	-0.242	0.665	0.126	-0.089	-0.0347
ATACCAAGGTGATCTTGAGGTCGTTGATACTAAC	1.9	2.62	1.12	1.19	2.04	3.66	2.9	3.21
